In PubChem BioAssay (Tox21):
Values joined by “and” are separate entries in the source; they are usually repeats but may differ in a detail not shown here. Identical values can stand only once. Results filed as inconclusive are left out. Some compounds were tested as several samples or in several runs, with calls that do not always agree. Active and inactive are the calls of the source. Unless noted, calls follow the shape of the full dose curve.

What was measured:
[1] = Nuclear factor erythroid 2-related factor 2/antioxidant responsive element (Nrf2/ARE) small molecule agonists: qHTS cell viability counter screen in human keratinocytes (AID 1919968; active = well fitted curve in the direction sought with a large enough effect in the repeat runs; an effect the other way counts as inactive or inconclusive; also: nearly all actives have a fitted effect of over 55% in size; also: potency is read from the fitted curve at half-maximal effect)
How it was run: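 Stably transfected HaCaT (KeratinoSens), 1,500/well. Test agents in DMSO were applied for 23 h, 37 C/5% CO2. CellTiter-Fluor was incubated 1 h before the fluorescence read.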

[2] = Nuclear factor erythroid 2-related factor 2/antioxidant responsive element (Nrf2/ARE) small molecule agonists: luciferase reporter gene qHTS assay in human keratinocytes (AID 1919969); also: nearly all actives have a fitted effect of over 35% in size; also: potency is read from the fitted curve at half-maximal effect
[3] = biological target: Gonadotropin-releasing hormone receptor (Homo sapiens) (UniProt P30968); experiment: Human gonadotropin-releasing hormone receptor (GnRHR) small molecule agonists, calcium flux assay in GnRHR-HEK293 cells (AID 1920063); also: nearly all actives have a fitted effect of over 35% in size
Gonadotropin-releasing hormone receptor (Homo sapiens), sequence (P30968 whole entry, looked up): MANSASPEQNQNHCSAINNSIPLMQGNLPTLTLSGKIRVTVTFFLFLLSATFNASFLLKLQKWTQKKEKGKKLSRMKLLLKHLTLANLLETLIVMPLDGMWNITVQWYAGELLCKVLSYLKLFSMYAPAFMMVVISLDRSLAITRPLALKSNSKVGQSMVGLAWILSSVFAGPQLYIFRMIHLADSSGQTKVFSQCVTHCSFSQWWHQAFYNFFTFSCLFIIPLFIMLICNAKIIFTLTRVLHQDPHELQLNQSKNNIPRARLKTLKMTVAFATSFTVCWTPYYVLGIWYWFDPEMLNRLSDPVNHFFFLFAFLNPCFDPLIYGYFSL
How it was run: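 Stable human GnRHR HEK293 line. 18 h plating, then calcium dye for 1 h at 37 C. Agonist-mode compound addition from DMSO stocks; fluorescence monitored 3 min.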

[4] = biological target: KiSS-1 receptor (Homo sapiens) (UniProt Q969F8); experiment: Human kisspeptin (KISS1R) small molecule agonists, calcium flux assay in KISS1R-HEK293 cells (AID 1920064; active = well fitted curve in the direction sought with a large enough effect in the repeat runs; an effect the other way counts as inactive or inconclusive)
KiSS-1 receptor (Homo sapiens), sequence (Q969F8 whole entry, looked up): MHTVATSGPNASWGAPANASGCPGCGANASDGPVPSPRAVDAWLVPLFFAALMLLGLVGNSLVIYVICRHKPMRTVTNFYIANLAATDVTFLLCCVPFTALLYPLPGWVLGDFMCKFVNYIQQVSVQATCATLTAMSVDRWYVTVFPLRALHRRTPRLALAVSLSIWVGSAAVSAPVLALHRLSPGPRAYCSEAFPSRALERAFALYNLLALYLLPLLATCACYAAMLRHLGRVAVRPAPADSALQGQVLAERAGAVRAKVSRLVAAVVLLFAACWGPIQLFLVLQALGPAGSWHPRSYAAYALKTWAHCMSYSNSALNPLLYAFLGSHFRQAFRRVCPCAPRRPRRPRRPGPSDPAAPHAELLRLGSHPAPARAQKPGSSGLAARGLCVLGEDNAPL
How it was run: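 After overnight (18 h) culture at 37 C/5% CO2, human KISS1R-HEK293 cells received calcium dye for 1 h, then test compound; emission at 540 nm (excitation 480 nm) was tracked for 3 min.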

[5] = G protein-coupled receptor (GPCR) small molecule agonists, calcium flux assay: HEK293 wild type cell line counter screen (AID 1920065)
How it was run: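 Following 18 h incubation at 37 C/5% CO2, plates got calcium dye for 1 h; compounds, ATP or DMSO were then pinned in and fluorescence followed kinetically (480/540 nm).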

[6] = p53 small molecule agonists, cell-based qHTS assay with human liver microsomes (AID 1963577)
How it was run: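 Compounds act here after metabolic activation: human liver microsomes and NADPH, both at 0.5 mg/mL final, were co-added to p53RE-bla cells. Incubation ran 16 h at 37 C, followed by LiveBLAzer detection.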

[7] = p53 small molecule agonists, cell-based qHTS assay with rat liver microsomes (AID 1963578)
How it was run: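 Read-out is beta-lactamase reporter fluorescence (LiveBLAzer, 2 h, room temperature, dark) in p53RE-bla cells treated 16 h at 37 C with compound, rat liver microsomes and NADPH, both 0.5 mg/mL final.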

[8] = p53 small molecule agonists, cell-based qHTS assay with rat liver microsomes: qHTS cell viability counter screen (AID 1963580); also: nearly all actives have a fitted effect of over 45% in size
How it was run: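 Cytotoxicity counter screen: intracellular ATP read by CellTiter-Glo luminescence in the p53 reporter wells. HCT-116 p53RE-bla cells were treated for 16 h at 37 C alongside rat liver microsomes and NADPH, each 0.5 mg/mL final.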

[9] = p53 small molecule agonists, cell-based qHTS assay: qHTS cell viability counter screen (AID 1963581); also: nearly all actives have a fitted effect of over 45% in size
How it was run: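 qHTS counter screen: 16 h compound exposure at 37 C of p53RE-bla HCT-116 cells (4,000 per well, seeded 5 h prior), cell viability by ATP luminescence.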

[10] = p53 small molecule agonists, cell-based qHTS assay (AID 1963582; active = well fitted activation curve with a large enough effect in the signal ratio in the repeat runs, not every such curve was filed as active; the % refers to the signal ratio)
How it was run: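 Measured: fluorescence from cleaved LiveBLAzer substrate. System: p53RE-bla cells, 16 h compound treatment at 37 C, 2 h substrate step at room temperature.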

[11] = biological target: 5-hydroxytryptamine receptor 2A (Homo sapiens) (UniProt P28223); experiment: 5-hydroxytryptamine receptor 2A (HTR2A) small molecule antagonists, cell-based qHTS assay (AID 1963586); also: nearly all actives have a fitted effect of over 45% in size; also: potency is read from the fitted curve at half-maximal effect
5-hydroxytryptamine receptor 2A (Homo sapiens), sequence (P28223 whole entry, looked up): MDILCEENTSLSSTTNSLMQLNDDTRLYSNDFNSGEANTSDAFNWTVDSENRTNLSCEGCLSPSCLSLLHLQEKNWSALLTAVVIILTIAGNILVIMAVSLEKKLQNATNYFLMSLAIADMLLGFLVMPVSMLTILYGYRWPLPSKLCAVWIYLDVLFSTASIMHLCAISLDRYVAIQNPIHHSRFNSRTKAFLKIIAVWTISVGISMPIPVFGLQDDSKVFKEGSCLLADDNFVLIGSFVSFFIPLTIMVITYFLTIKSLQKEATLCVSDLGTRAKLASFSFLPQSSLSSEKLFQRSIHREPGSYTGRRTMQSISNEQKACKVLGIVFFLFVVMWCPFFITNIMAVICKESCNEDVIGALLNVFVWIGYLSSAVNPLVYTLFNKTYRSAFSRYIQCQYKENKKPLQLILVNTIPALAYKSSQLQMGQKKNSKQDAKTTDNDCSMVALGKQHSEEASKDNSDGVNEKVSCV
How it was run: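 CHO cells stably expressing human HTR2A were plated for 18 h at 37 C, then loaded with calcium dye for 1 h. Compounds were preincubated 5 min at room temperature before DOI (4 nM solution) was added. Kinetic fluorescence was read for 3 min.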

[12] = biological target: 5-hydroxytryptamine receptor 2A (Homo sapiens) (UniProt P28223); experiment: 5-hydroxytryptamine receptor 2A (HTR2A) small molecule agonists, cell-based qHTS assay (AID 1963587); also: nearly all actives have a fitted effect of over 30% in size
How it was run: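 Kinetic calcium-flux fluorescence (2 min, 1 sec intervals) after compound addition in agonist mode. HTR2A-CHO cells were cultured 18 h, then dye-loaded 1 h at 37 C.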

[13] = biological target: Muscarinic acetylcholine receptor M1 (Homo sapiens) (UniProt P11229); experiment: Cholinergic receptor muscarinic 1 (CHRM1) small molecule antagonists, cell-based qHTS assay (AID 1963588); also: nearly all actives have a fitted effect of over 40% in size
Muscarinic acetylcholine receptor M1 (Homo sapiens), sequence (P11229 whole entry, looked up): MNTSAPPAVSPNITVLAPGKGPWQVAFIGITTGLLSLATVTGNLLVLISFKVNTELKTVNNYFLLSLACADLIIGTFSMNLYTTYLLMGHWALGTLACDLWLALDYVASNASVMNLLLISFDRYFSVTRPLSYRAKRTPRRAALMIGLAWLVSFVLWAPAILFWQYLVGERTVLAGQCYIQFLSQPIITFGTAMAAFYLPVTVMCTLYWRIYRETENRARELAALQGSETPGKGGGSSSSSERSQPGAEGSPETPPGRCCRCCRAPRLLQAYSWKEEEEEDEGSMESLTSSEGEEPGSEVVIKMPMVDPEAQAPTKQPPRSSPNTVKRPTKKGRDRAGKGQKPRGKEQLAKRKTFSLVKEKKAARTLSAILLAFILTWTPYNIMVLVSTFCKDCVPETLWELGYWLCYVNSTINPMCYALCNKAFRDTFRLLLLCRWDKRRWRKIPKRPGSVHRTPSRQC
How it was run: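 Compounds were tested at 15 concentrations in three independent runs. Dye-loaded CHRM1-CHO cells were exposed 5 min at room temperature before stimulation by acetylcholine added at 50nM. Intracellular calcium was read kinetically on FDSS for 3 min.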

[14] = biological target: Muscarinic acetylcholine receptor M1 (Homo sapiens) (UniProt P11229); experiment: Cholinergic receptor muscarinic 1 (CHRM1) small molecule agonists, cell-based qHTS assay (AID 1963589); also: nearly all actives have a fitted effect of over 35% in size
How it was run: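 Kinetic fluorescence (1 s intervals) of calcium-sensitive dye in human M1 CHO cells after compound addition; cells pre-incubated 18 h at 37 C/5% CO2 and dye-loaded 1 h.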

[15] = cAMP Responsive Elements (CRE) small molecule agonists, cell-based qHTS assay (AID 1963590)
How it was run: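 Test agents in DMSO were incubated 3 h at 37 C/5% CO2 with CRE-bla HEK 293T cells seeded 18 h earlier; LiveBLAzer B/G FRET substrate was added and read after 2 h at room temperature.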

[16] = cAMP Responsive Elements (CRE) small molecule antagonists, cell-based qHTS assay (AID 1963591; active = well fitted inhibition curve with a large enough effect in the signal ratio in the repeat runs, not every such curve was filed as active; the % refers to the signal ratio)
How it was run: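 Reporter line CRE-bla HEK 293T in dialyzed-FBS DMEM; cells preincubated 18 h, treated 3 h with compound plus NKH477 (0.25 uM final); LiveBLAzer FRET, 2 h RT.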

[17] = biological target: Beta-2 adrenergic receptor (Homo sapiens) (UniProt P07550); experiment: Adrenergic beta2 receptor (ADRB2) small molecule antagonists, cell-based qHTS assay (AID 1963592); also: series mostly up to about 92 µM; nearly all actives have a fitted effect of over 50% in size
Beta-2 adrenergic receptor (Homo sapiens), sequence (P07550 whole entry, looked up): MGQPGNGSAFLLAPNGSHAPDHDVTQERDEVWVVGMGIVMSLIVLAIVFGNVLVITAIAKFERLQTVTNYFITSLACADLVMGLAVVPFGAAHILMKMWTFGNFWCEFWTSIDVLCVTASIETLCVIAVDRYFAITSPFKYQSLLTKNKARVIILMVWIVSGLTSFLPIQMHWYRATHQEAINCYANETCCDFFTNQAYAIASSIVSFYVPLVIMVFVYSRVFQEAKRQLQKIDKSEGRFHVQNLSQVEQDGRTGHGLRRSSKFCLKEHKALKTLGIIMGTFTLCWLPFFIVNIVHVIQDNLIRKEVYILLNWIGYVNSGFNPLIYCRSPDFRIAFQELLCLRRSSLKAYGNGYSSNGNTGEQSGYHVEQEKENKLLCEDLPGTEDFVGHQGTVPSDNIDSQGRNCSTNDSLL
How it was run: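 Assay format: CHO-ADRB2 cells, 18-20hr seeding at 37C/5% CO2, then compound plus 1nM isoproterenol agonist mix for 0.5hr RT. Homogeneous time-resolved fluorescence cAMP detection after 1hr, expressed as 665/615 nm ratio.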

[18] = biological target: D(2) dopamine receptor (Homo sapiens) (UniProt P14416); experiment: Dopamine D2 receptor (DRD2) small molecule agonists, cell-based qHTS assay (AID 1963594); also: nearly all actives have a fitted effect of over 35% in size
D(2) dopamine receptor (Homo sapiens), sequence (P14416 whole entry, looked up): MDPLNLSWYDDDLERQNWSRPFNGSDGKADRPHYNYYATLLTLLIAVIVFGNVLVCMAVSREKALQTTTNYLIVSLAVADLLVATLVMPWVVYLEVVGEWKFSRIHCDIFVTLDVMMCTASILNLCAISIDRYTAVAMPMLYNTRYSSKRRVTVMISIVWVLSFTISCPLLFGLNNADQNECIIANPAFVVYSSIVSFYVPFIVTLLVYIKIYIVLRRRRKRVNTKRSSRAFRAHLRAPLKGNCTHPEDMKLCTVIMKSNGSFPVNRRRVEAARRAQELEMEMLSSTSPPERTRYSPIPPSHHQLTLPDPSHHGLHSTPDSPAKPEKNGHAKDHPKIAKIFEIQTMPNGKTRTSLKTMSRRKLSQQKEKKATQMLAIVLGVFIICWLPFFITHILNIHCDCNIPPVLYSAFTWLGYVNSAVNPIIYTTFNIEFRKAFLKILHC
How it was run: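 cAMP accumulation in DRD2-HEK293 cells measured by HTRF after 1 h detection; compounds added 10 min before NKH477 (200nM […]) forskolin-analogue stimulation, 30 min at room temperature, with Ro20-1724 present at 0.1 mM final.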

[19] = biological target: D(2) dopamine receptor (Homo sapiens) (UniProt P14416); experiment: Dopamine D2 receptor (DRD2) small molecule antagonists, cell-based qHTS assay (AID 1963595; active = well fitted inhibition curve with a large enough effect in the signal ratio in the repeat runs, with a control signal flat; the % refers to the signal ratio)
How it was run: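 HEK293 cells stably expressing DRD2 were preincubated with 0.1 mM Ro20-1724, then with compound for 10 min at room temperature. Cells were stimulated with 200 nM NKH477 plus 12 nM quinpirole for 30 min, and cAMP was read by HTRF.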

[20] = p53 small molecule agonists, cell-based qHTS assay with human liver microsomes: qHTS cell viability counter screen (AID 1963579); also: nearly all actives have a fitted effect of over 45% in size
How it was run: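 Cells carrying the p53 response-element beta-lactamase reporter are treated for 16 h at 37 C with test compounds in the presence of human liver microsomes and NADPH (both 0.5 mg/mL final); ATP-based CellTiter-Glo luminescence then reports viability.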

Measured: Potency

COC(=O)c1cccnc1
not listed: [20]
inactive: all other assays above

CC(=O)c1nccs1
not listed: [9] | [20]
inactive: all other assays above

CCN1CCCC1=O
not listed: [20]
inactive: all other assays above

CC(C)(C)C1CCC(O)CC1 (configuration not stated)
not listed: [20]
inactive: all other assays above

CN1C(=O)CC[C@H]1c1cccnc1
not listed: [20]
inactive: all other assays above

CC(C)CC(=O)CC(C)CC(C)C (configuration not stated)
not listed: [8] | [11]
inactive: all other assays above

NC(=O)NC(N)=O
not listed: [20]
inactive: all other assays above

O=CCCCC=O
52.5 µM (active) and inactive: [2]
not listed: [8] | [11]
inactive: all other assays above

O=C(OCc1ccccc1)c1ccc(O)cc1
active: [2] 68.6 µM and 13.3 µM | [11] 33.4 µM
not listed: [20]
inactive: all other assays above

N[C@@H](Cc1cc(I)c(Oc2ccc(O)c(I)c2)c(I)c1)C(=O)O
not listed: [11] | [12] | [13] | [14] | [16] | [20]
inactive: all other assays above

c1ccc2c(c1)ccc1cc3c(ccc4ccccc43)cc12
active: [2] 17 µM and 2.15 µM
not listed: [8] | [11]
inactive: all other assays above

CCCCCCc1ccc(O)cc1O
48.7 µM (active) and inactive: [1]
not listed: [11] | [12] | [20]
inactive: all other assays above

NNCCc1ccccc1
active: [2] 3.87 µM and 8.41 µM
not listed: [8] | [11] | [12] | [13] | [14]
inactive: all other assays above
